ClpP mod: qHTS Assay for Activators of ClpP | ATP-dependent Clp protease proteolytic subunit (Bacillus subtilis (strain 168)), P80244 | purified B. subtilis ClpP, FRET peptide cleavage, 20 min | Potency, µM (series often up to 57.5 µM), for inactives: top-dose activity change, negative = active | 340,000 tested, 1.9% active; active = well fitted falling curve with a large enough effect; inconclusive = small, poorly fitted or top-dose-only effect; inactive = no such curve, though single readings can be large or run the other way; note: the source files actives as falling curves though it sought activators and does not explain the sign; nearly all actives have a fitted effect of over 65% in size
Target sequence (P80244 whole entry, looked up): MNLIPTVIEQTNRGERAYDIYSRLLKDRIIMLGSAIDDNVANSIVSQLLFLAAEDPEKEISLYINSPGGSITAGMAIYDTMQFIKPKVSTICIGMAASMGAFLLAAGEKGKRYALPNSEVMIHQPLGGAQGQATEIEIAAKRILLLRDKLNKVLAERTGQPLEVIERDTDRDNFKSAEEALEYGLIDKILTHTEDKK
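Buffer: 100 mM Tris/HCl pH8, 100 mM KCl, 0.05% low protease BSA, 2.5% glycerol, 0.01% Tween-20. ClpP 10 microg/mL final; 20 min RT; delta FRET normalized to ADEP and DMSO controls.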
Epigenetic reg: regulators of epigenetic silencing causing reporter derepression in mouse cells. murine LDR cells, GFP reporter derepression, 30 h. Potency, µM (highest dose often 53.9 µM), without a hit: at the highest dose GFP activation, most hits filed as activators. 280,000 tested, 0.2% active; note: % of control where 0% means no effect; nearly all actives have a fitted effect of over 60% in size
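Murine LDR cells carrying a silenced, genomically integrated CMV-driven GFP reporter were exposed to compound for 30 hours at 37 C. After PBS washes, GFP-positive cells (20–120 um objects) were counted by laser-scanning microplate cytometry.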
RORgamma inh: ROR gamma (mouse) transcription inhibition | 310,000 tested, 5.4% active | Potency, µM (doses to about 53.6 µM), without a hit: at the highest dose activity change, negative = inhibition, actives largely listed as inhibitors | Drosophila S2 Gal4-RORgamma UAS-luciferase reporter, 20 h | AID 2551; note: % is set by controls: 0 for no effect and ±100 for the full control effect; nearly all actives have a fitted effect of over 60% in size
Target sequence (P51450 whole entry, looked up, the tested form may be a part): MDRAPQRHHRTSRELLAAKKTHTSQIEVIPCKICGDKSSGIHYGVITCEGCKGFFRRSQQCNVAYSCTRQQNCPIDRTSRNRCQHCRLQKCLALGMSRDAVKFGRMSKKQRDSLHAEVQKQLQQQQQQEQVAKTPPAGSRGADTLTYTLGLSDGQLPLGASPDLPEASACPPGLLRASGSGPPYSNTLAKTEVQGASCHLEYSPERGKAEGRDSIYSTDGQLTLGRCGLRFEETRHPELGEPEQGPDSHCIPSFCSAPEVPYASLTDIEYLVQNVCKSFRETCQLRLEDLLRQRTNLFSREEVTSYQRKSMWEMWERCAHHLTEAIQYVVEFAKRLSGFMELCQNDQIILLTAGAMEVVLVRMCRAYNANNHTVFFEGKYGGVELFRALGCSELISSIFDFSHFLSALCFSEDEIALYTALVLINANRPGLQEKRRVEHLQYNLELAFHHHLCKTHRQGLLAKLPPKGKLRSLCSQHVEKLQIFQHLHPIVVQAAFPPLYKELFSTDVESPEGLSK
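Stably transfected Drosophila Schneider cells are the test system, with ROR gamma fused to Gal4 and luciferase under UAS control; luminescence is read after 20 hr of 700 uM copper sulfate induction at ambient temperature.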
Sfp inh: inhibitors of Bacillus subtilis Sfp phosphopantetheinyl transferase; Biochemical Sfp PPTase activity, qHTS; Potency, µM, for inactives: largest response in the series, negative = inhibition, hits mostly inhibitors; 310,000 tested, 3.5% active;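 note: the enzyme is Sfp with the accession as filed and its product quenches rhodamine fluorescence; 0% = enzyme reaction without inhibitor and -100% = no enzyme wells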
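With Hepes-Na pH 7.6 buffer containing 10 mM MgCl2, Sfp (15 nM) modified BHQ-2-YbbR (12.5 uM) using rhodamine-CoA (5 uM). Two reads 30 minutes apart at 525/598 nm yielded each well's rate.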
VP16 counter: counter-screen for ROR gamma inhibitors: Gal4-VP16 reporter | Drosophila S2 Gal4-VP16 UAS-luciferase, luminescence, 20 h | Potency, µM (series often up to 53.6 µM), for inactives: top-dose activity, negative = inhibition, usual class: inhibitors | 310,000 tested, 3.5% active | AID 2546;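 note: Gal4-VP16 expression switched on by copper sulfate through the metallothionein promoter; % is set by controls: 0 for no effect and ±100 for the full control effect; nearly all actives have a fitted effect of over 50% in size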
PINK1 modulator: modulators of PINK1 expression | PINK1 immunofluorescence, high-content cytometry, 24 h | Potency, µM (series often up to 76.6 µM), for inactives: at the top dose activation (PINK1 increase), usual class: activators | 410,000 tested, 0.2% active | AID 624263; active = well fitted activation curve with a large enough effect; inconclusive = small, poorly fitted or top-dose-only effect; cell line not stated here; note: % of control where 0% means no effect; nearly all actives have a fitted effect of over 65% in size
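PINK1 protein level read as immunofluorescence by microplate cytometer in a fixed, stained stable cell line after 24 h exposure to five compound concentrations, with CCCP as control.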
Active calls of the source: *; [ ] = another dose, or the depositor's remark. The list is not random: actives were taken first. Their share in the collection is about 8.1%. Unless noted, calls come from the whole dose curve; as a rule, active = well fitted curve in the direction sought with a large enough effect; inconclusive = small, poorly fitted or top-dose-only effect, or another doubt; inactive = no such curve, though single readings can be large; an effect the other way counts as inactive or inconclusive. Potency is the fitted concentration of half-maximal effect.

Results for COc1ccccc1Nc1nc2c(s1)CCC2 ?
ClpP mod: -5%; Epigenetic reg: 1%; RORgamma inh: inconclusive; Sfp inh: 40µM*; VP16 counter: -14%; PINK1 modulator: 3%

How did CCN(c1ccc(OC)cc1)S(=O)(=O)c1ccc2[nH]c3c(c2c1)CCCCC3 do in these assays?
ClpP mod: inconclusive; Epigenetic reg: -1%; PINK1 modulator: 25µM*

Results for O=C(Nc1cnc(N2CCN(c3ccccc3)CC2)c(C(=O)O)c1)c1cccs1 ?
ClpP mod: 0%; Epigenetic reg: 0%; PINK1 modulator: 1%

Results for c1ccc(CSC2=NNC(c3ccccn3)S2)cc1 (stereo unspecified) ?
ClpP mod: 0%; Epigenetic reg: -1%; RORgamma inh: -3%; Sfp inh: -2%; VP16 counter: 3%; PINK1 modulator: inconclusive

How did N#Cc1ccc(C2=NC(C(F)(F)F)(C(F)(F)F)c3c(n(Cc4ccco4)c(=O)[nH]c3=O)N2)cc1 do in these assays?
ClpP mod: 1%; Epigenetic reg: -1%; RORgamma inh: 13µM*; Sfp inh: 11%; VP16 counter: inconclusive

Results for C/C=C(/C)C(=O)O[C@@H]1c2c(ccc3ccc(=O)oc23)OC(C)(C)[C@@H]1OC(C)=O ?
ClpP mod: 4%; PINK1 modulator: 1%

What do the screens show for `COC(=O)c1scc(-c2ccc(C)cc2)c1S(=O)(=O)N1CCN(c2ccc(OC)cc2)CC1`?
ClpP mod: -1%; Epigenetic reg: 0%; PINK1 modulator: 1%

What do the screens show for `CC/C(=N\Nc1nncc2ccccc12)c1ccc(F)cc1`?
RORgamma inh: -31%; Sfp inh: 2%; VP16 counter: inconclusive; PINK1 modulator: 10%

What do the screens show for `COCCCNC(=O)Cn1nc(N2CCN(c3ccccc3)CC2)ccc1=O`?
ClpP mod: 0%; Epigenetic reg: 12%; PINK1 modulator: -1%

How did Cc1cc(C(=O)Nn2c(C3CCCCC3)nc3ccccc3c2=O)ccc1[N+](=O)[O-] do in these assays?
ClpP mod: 1%; Epigenetic reg: -2%; RORgamma inh: inconclusive; Sfp inh: 13%; VP16 counter: -16%; PINK1 modulator: 16µM*

Results for CCCCn1c(=O)n(CC(=O)Nc2ccc(OC)c(Cl)c2)c(=O)c2c1nc(CO)n2CCC ?
ClpP mod: -6%; Epigenetic reg: 0%; RORgamma inh: -2%; Sfp inh: 5%; VP16 counter: -16%; PINK1 modulator: 0%

Results for Cc1nc(SCC(=O)c2ccccc2)c(C#N)c(-c2ccco2)c1C(=O)NCc1ccco1 ?
ClpP mod: -6%; Epigenetic reg: 13%; RORgamma inh: 5.6µM*; Sfp inh: 22µM*; VP16 counter: 5µM*; PINK1 modulator: 2%

How did COc1ccc(C(c2c(N)[nH]c(=S)[nH]c2=O)c2c(N)[nH]c(=S)[nH]c2=O)cc1 do in these assays?
ClpP mod: -2%; Epigenetic reg: 1%; RORgamma inh: -30%; Sfp inh: 79µM*; VP16 counter: 5%; PINK1 modulator: 1%

Results for COc1cc(NC(=S)NCc2ccco2)cc(OC)c1OC ?
ClpP mod: -1%; Epigenetic reg: -1%; RORgamma inh: 11µM*; Sfp inh: -6%; VP16 counter: 20µM*; PINK1 modulator: 1%

Results for CCOc1ccc(CNC(=O)CCS(=O)(=O)Cc2ccccc2C)cc1OC ?
ClpP mod: 2%; Epigenetic reg: -4%; RORgamma inh: 7%; Sfp inh: 14%; VP16 counter: 6%; PINK1 modulator: 1%

How did Cc1ccc(S(=O)(=O)c2nc(-c3cccs3)oc2SCc2ccc(F)cc2)cc1 do in these assays?
ClpP mod: -12%; Epigenetic reg: 2%; PINK1 modulator: -1%

How did O=C(CC(C(=O)c1ccccc1)c1ccccc1)c1ccccc1 (stereo unspecified) do in these assays?
PINK1 modulator: 8%

Results for CC1CCCN(C(=O)c2ccc(CSc3nc4ccncc4n3Cc3ccccc3)cc2)C1 (stereo unspecified) ?
ClpP mod: -8%; Epigenetic reg: -3%; PINK1 modulator: 0%

How did COc1cc(/C=N/Nc2nc(N3CCCC3)nc(N3CCCC3)n2)ccc1O do in these assays?
ClpP mod: -22%; Epigenetic reg: 0%; RORgamma inh: -40%; Sfp inh: 9%; VP16 counter: 8%; PINK1 modulator: 8%[38.3 µM]

How did COc1cc(NC(=O)CCN2CCN(Cc3ccccc3)CC2)cc(OC)c1 do in these assays?
ClpP mod: -1%; Epigenetic reg: -2%; RORgamma inh: 14%; Sfp inh: -10%; VP16 counter: 2%; PINK1 modulator: -1%

Results for CSc1nc(-c2ccco2)cc(-c2ccccc2)c1C#N ?
ClpP mod: inconclusive; Epigenetic reg: 3%; RORgamma inh: 16µM*; Sfp inh: -16%; VP16 counter: inconclusive; PINK1 modulator: 7%

How did CCCC(=O)Nc1ccc(C(=O)NNC(=S)NC(=O)c2cccs2)cc1 do in these assays?
ClpP mod: -2%; Epigenetic reg: 5%; RORgamma inh: 10µM*; Sfp inh: 7%; VP16 counter: -22%; PINK1 modulator: 1%[38.3 µM]

Results for C=CCNC(=S)Nc1cccc2ccccc12 ?
ClpP mod: -21%; Epigenetic reg: 0%; RORgamma inh: 24%; Sfp inh: 79µM*; VP16 counter: -10%

Results for N#Cc1nc(-c2ccccc2Cl)oc1N1CCCCC1 ?
ClpP mod: 10µM*; Epigenetic reg: -2%; RORgamma inh: 1%; Sfp inh: -6%; VP16 counter: 7%; PINK1 modulator: -1%

How did COc1cc2c(=O)n(CC3CCCO3)c(=O)n(CC(=O)Nc3cccc(Cl)c3)c2cc1OC (stereo unspecified) do in these assays?
ClpP mod: 32µM*; Epigenetic reg: -3%; RORgamma inh: 12%; Sfp inh: 6%; VP16 counter: 11%; PINK1 modulator: 14%

How did COC(=O)/C(=C/c1ccco1)NC(=O)c1ccc(Br)o1 do in these assays?
Epigenetic reg: -1%; RORgamma inh: 36%; Sfp inh: 45µM*; VP16 counter: -13%; PINK1 modulator: 1%

Results for C=CCN1CCc2c(cc(O)c(O)c2Cl)C(c2ccccc2)C1 (stereo unspecified) ?
ClpP mod: 1%; Epigenetic reg: -1%; RORgamma inh: -12%; Sfp inh: inconclusive; VP16 counter: -5%; PINK1 modulator: 13%

Results for COc1cc2cc(CN(CCO)S(=O)(=O)c3ccccc3Cl)c(=O)[nH]c2cc1OC ?
ClpP mod: 28µM*; Epigenetic reg: -7%; RORgamma inh: 18%; Sfp inh: 9%; VP16 counter: -6%; PINK1 modulator: 0%[38.3 µM]
